Screening results as filed in PubChem BioAssay.
This is a sample that favours compounds with a hit; in the whole collection about 9.2% have one here.
ELG1 genotox = genotoxicity induction in ELG1-luciferase HEK293T cells. 1.3% of 330,000 active. Potency, µM (doses to about 46 µM), for inactives: at the highest dose activity change, positive = activation, actives largely listed as activators. HEK293T ELG1-luciferase reporter, luminescence, 16 h. AID 504466; note: % of control where 0% means no effect; nearly all actives have a fitted effect of over 60% in size
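Step 1: seed 2,000 HEK293T ELG1-luciferase cells per well. Step 2: add compound or DMSO, incubate 16 hr at 37 °C. Step 3: ONE-Glo, 30 min at room temperature, read luminescence.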
SMN2 splice enh = enhancers of SMN2 splice variant expression; HEK293 SMN2-luciferase splicing reporter, luminescence, 30-36 h; AID 1458; 2.8% of 210,000 active; Potency, µM (titrated, usually from 46.1 µM), for the others: at the highest dose activity change, positive = activation, usual class: activators; note: % of control where 0% means no effect; nearly all actives have a fitted effect of over 55% in size
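HEK293 cells carry an SMN2 […]–luciferase reporter in which exon 7 inclusion puts luciferase in frame. Cells were plated 10-12 h before compound addition, then incubated 30-36 h at 37C. ONE-Glo luminescence was read; sodium butyrate at 4.5 mM final served as control.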
NPC1 prom act = activators of NPC1 promoter | AID 485313 | Huh7 NPC1 promoter luciferase reporter, 24 h | Potency, µM (titrated, usually from 9.22 µM), inactives show top-dose activation, usual class: activators | 2.4% of 320,000 active; note: % of control where 0% means no effect; nearly all actives have a fitted effect of over 60% in size
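Stably transfected Huh7 (NPC1 promoter→luciferase), 1500 cells/well in Opti-MEM + 10% FBS, 2 h settle, then compound 24 h at 37 °C. Luminescence after 10 min with Amplite reagent.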
FLuc modulator = counter-screen for miR-21 project: firefly luciferase inhibitors or activators; Potency, µM (doses to about 57.5 µM), inactives show at the highest dose activity change, negative = inhibition, usual class: inhibitors; P08659; 6.9% of 360,000 active; purified FLuc, Km substrates, luminescence inhibition; AID 588342;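 note: plate controls were vehicle for no effect and reference inhibitor for full effect; nearly all actives have a fitted effect of over 55% in size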
Target sequence (P08659 whole entry, looked up): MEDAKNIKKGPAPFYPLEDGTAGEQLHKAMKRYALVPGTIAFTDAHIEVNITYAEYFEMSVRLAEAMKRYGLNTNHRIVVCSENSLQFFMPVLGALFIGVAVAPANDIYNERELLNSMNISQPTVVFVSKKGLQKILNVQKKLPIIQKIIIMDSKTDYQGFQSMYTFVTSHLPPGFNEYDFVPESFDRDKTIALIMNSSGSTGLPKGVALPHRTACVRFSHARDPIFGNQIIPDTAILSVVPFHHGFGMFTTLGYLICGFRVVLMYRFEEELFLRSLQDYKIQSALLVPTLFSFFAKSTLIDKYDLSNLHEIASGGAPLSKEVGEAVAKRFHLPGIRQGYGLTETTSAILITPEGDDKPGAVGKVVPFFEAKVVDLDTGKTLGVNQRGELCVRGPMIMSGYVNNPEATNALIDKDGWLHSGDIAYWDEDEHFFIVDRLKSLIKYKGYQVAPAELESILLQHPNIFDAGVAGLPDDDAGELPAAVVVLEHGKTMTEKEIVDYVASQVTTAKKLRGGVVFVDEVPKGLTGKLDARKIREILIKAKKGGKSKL
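Purified P. pyralis luciferase, 10 nM final, with Km-level 10 uM D-luciferin and 10 uM ATP in 50 mM Tris acetate pH 7.5, 10 mM Mg acetate, 0.01% Tween-20, 0.05% BSA; 6-point qHTS titration about 60 µM downward; luminescence read.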
ELG1 DNA repair = ELG1-dependent DNA repair inhibition | 2.3% of 330,000 active | AID 504467 | Potency, µM (titrated, usually from 46.1 µM), inactives show at the highest dose activity change, negative = inhibition, most hits filed as inhibitors | HEK293T ELG1-luciferase reporter, luminescence, 16 h; DNA damage induced by 5-fluorouridine; note: % is set by controls: 0 for no effect and ±100 for the full control effect; nearly all actives have a fitted effect of over 55% in size
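In this reporter screen, reduction of luminescence relative to DMSO vehicle indicated activity. Compounds and 5-fluorouridine were added together to 2,000 cells per well, incubated for 16 hr at 37 °C, then developed with ONE-Glo.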
Rab9 promoter act = Rab9 promoter activation. Huh7 Rab9 promoter-luciferase reporter, luminescence, 24 h. Potency, µM (doses to about 9.22 µM), without a hit: top-dose activation, negative = inhibition, usual class: activators. 2.8% of 320,000 active; note: % of control where 0% means no effect; nearly all actives have a fitted effect of over 60% in size
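Stable Rab9-luc Huh7, 1500 cells/well, 2 h settle; cmpd in DMSO, 24 h, 37 °C/5% CO2; luciferase reagent 10 min RT; luminescence.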
* = called active by the depositor; ? = inconclusive; / = no result shown; [ ] = dose if it differs, or a comment. Calls come from the whole dose curve; as a rule, active = well fitted curve in the direction sought with a large enough effect; inconclusive = small, poorly fitted or top-dose-only effect, or another doubt; inactive = no such curve, though single readings can be large; an effect the other way counts as inactive or inconclusive. Potency is the fitted concentration of half-maximal effect.

SMILES	ELG1 genotox	SMN2 splice enh	NPC1 prom act	FLuc modulator	ELG1 DNA repair	Rab9 promoter act
O=C(O)CCC(=O)Nc1cccc(-c2nnc(-c3ccccc3)o2)c1	11%	/	3%	21µM*	6%	-2%
CCc1nc(NCc2ccccn2)c2oc3ccccc3c2n1	-27%	-65%	-11%	?	18µM*	-16%
O=c1n(S(=O)(=O)c2cccc3cccnc23)c2ccccc2n1S(=O)(=O)c1cccc2cccnc12	-2%	11µM*	-2%	-2%	0%	-1%
O=C(Cn1nnc2ccccc21)c1ccc(Br)cc1	10%	/	30%	24µM*	?	?
Cc1ccc2onc(CNC(=O)N3CCN(c4cc(Cl)ccc4C)CC3)c2c1	/	/	/	-12%	/	/
COc1cc2c(cc1NS(=O)(=O)c1cccc(C#N)c1)n(C)c(=O)n2C	/	/	/	-12%	/	/
O=[N+]([O-])c1cccc(NN=Nc2ccccc2)c1	?	/	?	11µM*	?	?
CC(=O)Nc1ccc(NC(=O)C/C(C)=N/NC(N)=S)cc1	-5%	9%	-5%	-3%	-5%	-3%
O=C(NC1CC(=O)N(c2ccc(Cl)cc2)C1)N1CCN(C(=O)c2ccco2)CC1 (stereo not given)	2%	/	1%	8%	-4%	-3%
COc1cc(/C=C(\C#N)C(=O)N2CCc3ccccc32)ccc1O	0%	/	-1%	17µM*	11%	-7%
Cc1nnnn1/C(=C\c1ccccc1)C(=O)OCC(=O)NC(C)(C)C	0%	-17%	-6%	0%	16µM*	12%
O=C(/C=C\c1ccco1)NC(=S)Nc1ccccc1O	7%	/	?	?	?	3.2µM*
Cc1cccc(-c2nc(SCCCOc3ccccc3Cl)n3[nH]c(=O)cc3n2)c1	/	/	/	6.7µM*	/	/
NC(=O)C1(N2CCCCC2)CCN(C(=O)Nc2ccc(C(F)(F)F)cc2)CC1	/	1%	/	-2%	/	/
CC(=O)Nc1ccc(-c2csc(NC(=O)Cc3ccccc3F)n2)cc1	-14%	/	18%	?	-3%	28%
CC(C)N(C)S(=O)(=O)c1ccc(NC(=O)CSC(=S)N2CCCC2)cc1	-3%	/	0%	-2%	0%	1%
CC1CCN(C(=O)Nc2cccc(NC(=O)N3CCC(C)CC3)c2)CC1	2%	5%	10%	15µM*	-21%	0%
Cc1ccc(C(=O)NC(=S)Nc2ccc(N3CCOCC3)cc2)cc1C	-3%	-9%	-3%	-5%	10µM*	-5%
Cc1ccccc1CNC(=O)Cn1nc(C)c2nn(-c3ccc(Cl)cc3)c(C)c2c1=O	/	/	/	-6%	/	/
Cc1cc(C(=O)CN2C(=O)NC3(CCCc4sccc43)C2=O)c(C)n1-c1ccccc1 (stereo not given)	-1%	10%	9%	17µM*	?	12%
O=C(OCc1ccccc1)N1CCc2ccccc21	16µM*	/	0.63µM*	2.7µM*	?	1.6µM*
O=C(CNC(=O)c1ccccc1F)Nc1ccc2c(c1)CCC2	?	/	?	-19%	?	?
Cc1ccccc1C(=O)NC(C)c1ccc2c(c1)CCCC2 (stereo not given)	-6%	-2%	0%	5%	?	4%
COc1ccc(/C=N/Nc2nc(-c3ccc(C)cc3)c(NC(C)=O)s2)cc1	7%	/	10%	5.4µM*	25%	-2%
Cc1ccc(-n2ncc(N(C)C)c(Cl)c2=O)cc1	?	?	0.4µM*	5.4µM*	?	1.1µM*
SMILES	ELG1 genotox	SMN2 splice enh	NPC1 prom act	FLuc modulator	ELG1 DNA repair	Rab9 promoter act
O=C(Cn1nnc2ccccc21)OCC(=O)c1ccc(Cl)cc1	0%	/	-3%	?	-4%	1%
COc1ccccc1C(=O)OCc1ccc2sc(C)nc2c1	1%	3%	-1%	17µM*	10%	20%
COc1ccc(-c2nnc(-c3ccc(N)cc3)o2)cc1	7.3µM*	13µM*	?	3.4µM*	?	?
CC1(C)NC(=O)N(CC(=O)N2CCN(c3ccc([N+](=O)[O-])cc3)CC2)C1=O	-2%	/	1%	0%	-6%	0%
O=C(c1ccc(CS(=O)(=O)c2ccc(Br)cc2)o1)N1CCN(c2ccccn2)CC1	-7%	-5%	3%	-3%	18µM*	-4%
COc1ccccc1NC(=O)C1=C(C)Nc2nc(-c3cccs3)nn2C1c1cccnc1 (stereo not given)	-9%	-1%	0%	0%	18µM*	8%
CN(C)/C=N/c1nc(-c2ccc3ccccc3c2)cs1	?	/	0.5µM*	4.8µM*	?	0.35µM*
COc1ccc(C(=O)CNc2ccc3ccccc3c2)cc1	?	13%	21%	?	?	18%
Cn1cccc1CNC(=O)Nc1ccc(Cl)cc1	?	?	?	13µM*	?	3.5µM*
CCOC(=O)C(=CNc1ccc(C(F)(F)F)cc1Cl)C(=O)OCC	-1%	/	2%	13µM*	0%	3%
COc1cccc(NC(=O)CN(C)CC(=O)Nc2ccc(C)c([N+](=O)[O-])c2)c1	-24%	/	-4%	5%	18µM*	-9%
Cc1cc(C(=O)CNCc2ccco2)c(C)n1-c1ccc(F)cc1	?	-5%	1.6µM*	3.4µM*	?	2µM*
CN(C)c1ccc(/C=N/O)cc1	5%	27%	4%	-19%	23%	10%
Fc1ccc(OCc2nc3ccccc3s2)cc1	2.3µM*	11µM*	1.4µM*	2.4µM*	?	3.2µM*
COc1cccc(NC(=O)c2ccco2)c1	15µM*	10µM*	?	?	?	?
O=C(O)CN1C(=O)/C(=C/c2ccsc2)SC1=S	1%	-12%	-4%	19µM*	-1%	1%
O=C(NC1CCN(S(=O)(=O)c2cccc(F)c2)CC1)c1cccc(F)c1	0%	/	-3%	0%	-12%	-2%
CCOC(=O)C1CCN(C(=O)CCc2c(C)nc3cc(-c4ccccc4)nn3c2C)CC1	-4%	-17%	-4%	?	0%	3%
CCn1cc(CN2CCCC(C(=O)Nc3cccc(-n4cccn4)c3)C2)c(C)n1 (stereo not given)	-4%	/	-1%	0%	-3%	6%
O=C(O)Cc1ccc(NC(=O)c2ccc3c(c2)C(=O)N(CC2CCCO2)C3=O)cc1 (stereo not given)	15%	/	10%	-1%	-2%	-4%
N#C/C(C(=O)Oc1ccccc1)=C1\C=CC=CN1	?	25%	3.5µM*	19µM*	?	2.8µM*
Cc1[nH]c2ccccc2c1C(=O)C(=O)N1CCOCC1	8%	/	-7%	4%	-6%	3%
COc1ccc(NC(=O)c2ccc3c(c2)N(C)CCS3)cc1	?	/	2µM*	3.4µM*	?	4µM*
